Source: PubChem (National Center for Advancing Translational Sciences (NCATS))
Shown are actives, neighbours in structure and some others; about 17% of the full set was active somewhere.
TDP1 cell noCPT = qHTS for Inhibitors of human tyrosyl-DNA phosphodiesterase 1 (TDP1): qHTS in cells in absence of CPT. DT40 Tdp1-/- hTDP1 cells, no CPT, ATP luminescence, 48 h. Potency, µM (highest dose often 46.2 µM), for the others: top-dose activity change, negative = growth inhibition, actives largely listed as inhibitors. actives 15% (n = 420,000); note: % is set by controls: 0 for no effect and ±100 for the full control effect; nearly all actives have a fitted effect of over 55% in size
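A cellular qHTS used chicken DT40 cells lacking endogenous Tdp1 but carrying stably transfected human TDP1. Compounds were applied without camptothecin, and cell growth kinetics were judged by ATP-dependent luminescence after ≥48 hr.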
DT40 TDP1 CPT = DT40-hTDP1 cell growth loss with CPT. chicken DT40 Tdp1-/-;hTDP1 cells + 20 nM CPT, ATP luminescence, 48 h. Potency, µM (highest dose often 46.2 µM), for the others: top-dose activity change, negative = growth inhibition, actives largely listed as inhibitors. actives 12% (n = 420,000). AID 686979; note: % is set by controls: 0 for no effect and ±100 for the full control effect; nearly all actives have a fitted effect of over 55% in size
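Chicken DT40 Tdp1-/- cells complemented with human TDP1, 400 cells/well, exposed to compounds plus 20 nM camptothecin for at least 48 h at 37 C; viability read as ATP content by CellTiter-Glo luminescence.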
TGFb inhibitor = blocks TGF-b signaling; HepG2 CAGA-GFP TGF-b/SMAD3 reporter, GFP fluorescence, 18 h; TGF-beta stimulated, 500 pg/mL final; Potency, µM (titrated, usually from 46.1 µM), for inactives: at the top dose activity, negative = inhibition, actives largely listed as inhibitors; actives 1.2% (n = 410,000); note: % is set by controls: 0 for no effect and ±100 for the full control effect; nearly all actives have a fitted effect of over 65% in size
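Cell-based qHTS in HEPG2 carrying a CAGA-GFP Smad reporter; compounds added before 500 pg/mL final TGF-beta, 18 h incubation at 37 degrees C, GFP fluorescence quantified per cell by imaging cytometry.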
HT1080-NT tox = kills 2HG-producing HT-1080-NT fibrosarcoma cells; actives 1.6% (n = 360,000); HT-1080-NT fibrosarcoma viability, CellTiter-Glo ATP luminescence, 48 h; Potency, µM (doses to about 46.1 µM), without a hit: at the top dose activity, negative = less viability, hits mostly cytotoxic;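 note: NT is the 2HG producing partner of a matched IDH1 knockdown line; 0% = DMSO-treated cells and -100% = media-only wells without cells; nearly all actives have a fitted effect of over 55% in size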
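Luminescent CellTiter-Glo readout after 48 hours of compound exposure at 37 degrees C defined viability of HT-1080-NT cells. Activity was normalized to DMSO wells and cell-free media wells; concentration-response curves were fitted and assigned curve classes.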
HepG2 viability = HepG2 cytotoxicity, counter-screen for TGF-b inhibitors | AID 588856 | HepG2 CAGA-GFP viability, ATP luminescence, 18 h | Potency, µM (series often up to 46.1 µM), inactives show at the highest dose activity change, negative = cytotoxicity, hits mostly cytotoxic | actives 0.76% (n = 410,000)
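CellTiter-Glo luminescence gave cytotoxicity after 18 hours at 37 degrees C. The cells were HepG2 CAGA-GFP in 1% FBS DMEM, stimulated with 500 pg/mL TGF-beta after compound addition. %Activity was normalised to no-cell wells (complete cell-killing) and DMSO (no toxicity), and curves were fitted and classified.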
HT1080 IDH1KD tx = toxicity to HT-1080 IDH1 knockdown cells (counter line); HT-1080 IDH1 knockdown viability, ATP luminescence, 48 h; Potency, µM (series often up to 46.1 µM), inactives show top-dose activity, negative = toxicity, usual class: cytotoxic; actives 2% (n = 360,000); AID 686971;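 note: 0% = DMSO wells and -100% = cell-free medium wells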
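Cytotoxicity counter-line: IDH1KD HT-1080, 48 h, CellTiter-Glo. Curves classed by r2, magnitude and activity.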
* hit, by the source's call; u = inconclusive; x = not tested or not shown; [ ] = another dose, or the depositor's remark. Calls come from the whole dose curve; as a rule, active = well fitted curve in the direction sought with a large enough effect; inconclusive = small, poorly fitted or top-dose-only effect, or another doubt; inactive = no such curve, though single readings can be large; an effect the other way counts as inactive or inconclusive. Potency is the fitted concentration of half-maximal effect.

SMILES | TDP1 cell noCPT | DT40 TDP1 CPT | TGFb inhibitor | HT1080-NT tox | HepG2 viability | HT1080 IDH1KD tx
CCN(CC)c1ccc(/C=C/c2ccncc2)cc1 | 0.32µM* | 0.18µM* | 88% | x | -38% | x
Cc1ccc(SCC(=O)Nc2cccc(-c3nnc(-c4ccco4)o3)c2)cc1 | u | 18µM* | u | -18% | -8% | -27%
COc1cc(NC(=O)c2cccs2)c(OC)cc1NC(=O)Cc1ccccc1 | 23µM* | u | -2% | -19% | -7% | -17%
CCOc1ccc(NC(=O)NCCN2CCN(c3cc(Cl)ccc3C)CC2)cc1 | u | 21µM* | 0% | x | 3% | x
CS(=O)(=O)N(CC(=O)NCc1ccc2c(c1)OCO2)Cc1ccc(Cl)cc1 | -29% | -18% | u | -10% | -12% | -14%
COc1cccc(CNC(=O)CCS(=O)(=O)c2ccc3c(c2)oc(=O)n3C)c1 | 24% | -27% | 16% | 1% | -3% | 1%
O=C1OCCN1C(=O)[C@H]1[C@H](c2ccc([N+](=O)[O-])cc2)C(c2ccc(F)cc2)=NN1c1ccc(Br)cc1 | 15µM* | u | u | -19% | -29% | u
CCOC(=O)c1ccc(NC(=S)N2CCSC2c2ccc(Cl)cc2)cc1 (stereo not drawn) | 16µM* | u | 3% | -9% | -19% | -23%
CCOc1ccc(/C=C/c2nc(C#N)c(NC(C)c3ccccc3)o2)cc1 (stereo not drawn) | 12µM* | 13µM* | -30% | x | -38% | x
CC(C)C[C@@H](CN1CCC[C@H]1CN1C(=O)C(=O)NC[C@@H]1Cc1ccc(O)cc1)N1C[C@H](Cc2ccc(O)cc2)N(CC2CCCCC2)C(=O)C1=O | -2% | 0% | x | u | x | -22%
CC(=O)c1ccc(OCCNS(=O)(=O)c2ccc(-n3cnnn3)c(C)c2)cc1 | u | 13µM* | -3% | 0% | -11% | -1%
Nc1cc(N)nc(SCC(=O)NCCC2=CCCCC2)n1 | -19% | -15% | -2% | 1% | -10% | 6%
CCCCCCN1C[C@@H](O)[C@H](n2cc(COC(=O)c3ccccc3)nn2)C[C@@H]1c1ccccc1 | u | u | 17% | 23% | 8% | -4%
O=C(Nc1ccc(F)cc1F)c1ccc(-n2cnc3cccnc32)cc1 | x | x | u | x | -65% | x
COc1cccc(-c2cc(C(=O)N3CC4(C)CC3CC(C)(C)C4)no2)c1 (stereo not drawn) | 21µM* | u | u | -4% | -15% | u
CC1Cc2ccccc2N1S(=O)(=O)c1cccc(C(=O)NCc2ccco2)c1 (stereo not drawn) | -26% | -14% | -16% | -7% | -26% | -1%
CC(/C=N/Nc1nc(C)cc(=O)[nH]1)=C\c1ccccc1 | -9% | u | 14% | 12% | 2% | -1%
Nc1nc2c(ncn2[C@@H]2O[C@H](COP(=O)(O)OP(=O)(O)O)[C@@H](O)[C@H]2O)c(=O)[nH]1 | -15% | -16% | x | x | x | x
COc1ccc(S(=O)(=O)Nc2ccc(-c3ccc4nncn4n3)cc2)c(OC)c1 | 10µM* | 9.2µM* | -22% | u | -45% | u
CCN(CC)S(=O)(=O)c1ccc(Cl)c(NC(=O)COC(=O)c2ccc(O)cc2)c1 | u | u | u | 0% | 2% | -17%
CCOC(=O)C1(C)CCCN(C(=O)c2cccnc2)C1 (stereo not drawn) | 17% | -16% | 17% | 6% | -80% | 9%
Cn1nc(C(=O)NCCN2Cc3ccccc3OC(c3ccsc3)C2)c2ccccc2c1=O (stereo not drawn) | -9% | -13%[9.04 µM] | x | x | x | x
Nc1nnc(-c2ccccc2)c(-c2ccccc2)n1 | u | u | -4% | 5% | 5% | 6%
CC(C)C1C(=O)N(Cc2cn(CCC3OCCO3)nn2)CCS(=O)(=O)N1Cc1ccc(-c2ccccc2)cc1 (stereo not drawn) | u | u | u | -7% | -22% | -22%
O=S(=O)(Nc1ccc(-c2ccc3nncn3n2)cc1)c1ccccc1Cl | -10% | u | 1% | -10% | 0% | -13%
SMILES | TDP1 cell noCPT | DT40 TDP1 CPT | TGFb inhibitor | HT1080-NT tox | HepG2 viability | HT1080 IDH1KD tx
CC1CCN(c2nc3c(c(=O)[nH]c(=O)n3C)n2CC(C)CSc2nnnn2-c2ccccc2)CC1 (stereo not drawn) | u | 16µM* | -20% | -3% | -47% | 9%
O=C(c1ccccc1F)N1N=C(C(F)(F)F)CC1(O)c1ccccc1 (stereo not drawn) | u | u | -19% | -5% | -18% | -7%
O=C(Nc1cccc(F)c1)N1CCCC2(CCN(C(=O)c3cccc(F)c3)CC2)C1 | -15% | -2% | x | x | x | x
O=C(C1CCN(c2nnc(-n3cccc3)s2)CC1)N1CCOCC1 | -8% | -8% | -3% | 4% | -19% | -3%
CC(NC(=O)c1ccc([N+](=O)[O-])cc1[N+](=O)[O-])c1ccc(-c2ccccc2)cc1 (stereo not drawn) | 13µM* | 13µM* | 10% | -9% | -20% | -22%
COc1cccc(NC(=O)COC(=O)CCS(=O)(=O)c2ccc(C)cc2)c1 | 11% | -2% | -4% | 18% | 9% | 20%
CCn1cc(/C=N\NC(=O)C2(C)CC2(Cl)Cl)c(C)n1 (stereo not drawn) | 6% | 9% | 0% | 7% | 3% | 0%
CC(C)Oc1ccc(CN2CCC2(C)C(=O)Nc2cccc3cccnc23)cc1 (stereo not drawn) | u | 18µM* | -4% | u | -32% | u
O=C(Nc1ccc2c(c1)CCCN2C(=O)c1cccs1)c1ccc(F)c(F)c1 | 21µM* | 16µM* | u | x | -19% | x
O=C1CCC[C@@H]2Cc3nc4cc5c(cc4cc3[C@@H]3CCN1[C@H]23)OCO5 | 16µM* | 18µM* | 3% | 0% | -14% | -1%
C=CCOc1ccc(NC(=O)C(=O)NCCCn2ccnc2)cc1 | -8% | -14% | -2% | 21% | -18% | -3%
CC(=O)c1c(C)n(-c2cccc(Cl)c2)c2ccc(O)cc12 | 0.52µM* | u | 0% | -17% | -15% | -10%
CC(C)CNC(=O)N1CCN(S(=O)(=O)c2ccc3c(ccn3C)c2)CC1 | x | x | -5% | x | -3% | x
C/C=C/c1ccc2c(c1)O[C@H](CN(C)CC1CCOCC1)[C@@H](C)CN([C@H](C)CO)S2(=O)=O | 18µM* | 23µM* | 5% | -1% | -4% | 3%
